# Reference: the supplement of paper PMC3545927
# The other results are listed elsewhere or left out. How many sequences the whole screen found active is unknown.
# Target: furin, P09958
# Test: furin cleavage Z-score vs untreated control; higher = more cleavage, active = 3.5 or more, inactive = 1 or less, 8 variable residues between constant flanks
# How it was run: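 The cleavage Z-score was derived for purified furin acting on 8-mer peptides held on magnetic beads and fused to a cDNA oligonucleotide. Digests lasted 7.5, 15 or 30 min at 1:10 enzyme:substrate in 50 mM HEPES pH 7.5 with CaCl2 and NaCl. Sequencing counts of released DNA, log-transformed against furin-free reactions, were lowess-adjusted and scaled by median absolute deviation.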
# Sequence of furin, P09958 (P09958 whole entry): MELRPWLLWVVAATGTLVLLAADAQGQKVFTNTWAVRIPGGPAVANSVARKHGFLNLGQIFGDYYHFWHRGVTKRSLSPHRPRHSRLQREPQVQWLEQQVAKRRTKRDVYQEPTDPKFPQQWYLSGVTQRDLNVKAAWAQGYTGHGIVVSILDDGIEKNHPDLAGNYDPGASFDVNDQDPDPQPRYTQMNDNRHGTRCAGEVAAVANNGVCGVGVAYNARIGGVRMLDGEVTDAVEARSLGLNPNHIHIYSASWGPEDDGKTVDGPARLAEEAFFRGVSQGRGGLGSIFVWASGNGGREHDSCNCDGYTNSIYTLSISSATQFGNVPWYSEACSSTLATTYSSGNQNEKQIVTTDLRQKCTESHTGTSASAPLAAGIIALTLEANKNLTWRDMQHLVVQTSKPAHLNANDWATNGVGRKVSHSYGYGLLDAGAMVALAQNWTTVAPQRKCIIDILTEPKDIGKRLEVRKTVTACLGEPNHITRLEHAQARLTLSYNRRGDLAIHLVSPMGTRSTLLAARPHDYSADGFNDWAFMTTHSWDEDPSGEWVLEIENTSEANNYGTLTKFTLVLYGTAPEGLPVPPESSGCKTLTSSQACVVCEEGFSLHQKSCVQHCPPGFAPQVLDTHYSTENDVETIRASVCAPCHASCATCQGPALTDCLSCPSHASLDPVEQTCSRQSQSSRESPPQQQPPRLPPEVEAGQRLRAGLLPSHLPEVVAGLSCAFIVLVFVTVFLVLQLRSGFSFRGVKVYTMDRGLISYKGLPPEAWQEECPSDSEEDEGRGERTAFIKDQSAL
Sequence,furin cleavage Z-score (7.5 min),furin cleavage Z-score (15 min),furin cleavage Z-score (30 min)
CAEVMTSTWVAGNASASA [HC2186],-0.944 (inactive),-0.894 (inactive),-0.0736 (inactive)
CALDQAETAGAGNASASA [HC827],0.305 (inactive),0.588 (inactive),0.353 (inactive)
CAEVGCHRPSAGNASASA [HC2356],0.279 (inactive),0.829 (inactive),0.483 (inactive)
CAALVTPCAAAGNASASA [HC1375],-0.826 (inactive),-0.333 (inactive),-1.48 (inactive)
CATIPCSGSWAGNASASA [HC1844],-0.402 (inactive),-1.52 (inactive),-0.285 (inactive)
CAPRLRRKRQAGNASASA [FS-1243],10.3 (active),9.75 (active),8.73 (active)
CAFTSRFKRQAGNASASA [FS-420],10.7 (active),10.3 (active),8.02 (active)
CAGKKRRPVKAGNASASA [DV1],0.52 (inactive),1.23,0.39 (inactive)
CAVSVRRKRQAGNASASA [FS-516],11.2 (active),12.2 (active),9.86 (active)
CAGKSRRKRQAGNASASA [FS-1328],11.6 (active),12.5 (active),8.34 (active)
CASPSVRKRQAGNASASA [FS-1084],1.65,1.54,0.547 (inactive)
CATTPWSGSWAGNASASA [HC47],-0.899 (inactive),-0.0349 (inactive),-1.02 (inactive)
CAVICCSMSYAGNASASA [HC2004],-1.33 (inactive),-0.628 (inactive),0.99 (inactive)
CAEKSRAKRQAGNASASA [FS-231],9.72 (active),8.1 (active),6.51 (active)
CANQVEGEVQAGNASASA [HC687],-1.48 (inactive),-0.19 (inactive),-1.34 (inactive)
CARVPCHRPSAGNASASA [HC2313],-0.0296 (inactive),0.363 (inactive),-0.117 (inactive)
CAFRVRSRRWAGNASASA [FS-328],8.66 (active),9.61 (active),9.2 (active)
CARDVRSRRPAGNASASA [FS-1393],0.0934 (inactive),0.513 (inactive),0.621 (inactive)
CAQKDRARRPAGNASASA [FS-1605],0.51 (inactive),-1.09 (inactive),0.363 (inactive)
CAFRNRNQRIAGNASASA [FS-235],-0.28 (inactive),-1.55 (inactive),0.794 (inactive)
CAQKVRPRRWAGNASASA [FS-80],9.9 (active),11.7 (active),9.5 (active)
CAPLKRSVSLAGNASASA [FS-2876],0.317 (inactive),2.22,2.88
CALRKLGVPPAGNASASA [HC1615],0.313 (inactive),0.845 (inactive),0.629 (inactive)
CAGLKRSVSRAGNASASA [FS-2477],-0.266 (inactive),-1.67 (inactive),0.712 (inactive)
CAPKSPPVPPAGNASASA [HC1320],-0.644 (inactive),0.94 (inactive),-0.0681 (inactive)
CAKIKRSVSPAGNASASA [FS-2247],4.13 (active),3.63 (active),4.32 (active)
CAKAKRSVPPAGNASASA [FS-2540],9.65 (active),9.24 (active),7.46 (active)
CAQNVQLINTAGNASASA [HC365],-0.00687 (inactive),0.24 (inactive),0.289 (inactive)
